Source: PubChem (several laboratories)
Mot1-301 SUMO = yeast Mot1-301 growth rescue at high temperature, primary screen, SUMOylation pathway inhibitor project, S. cerevisiae, ATP luminescence, 38.5C; 320,000 tested, 1% active; growth rescue, % at 18.8 µM; S. cerevisiae Mot1-301 growth rescue; percent above DMSO median, 100 means doubled; AID 2716, 2010;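 active means every valid replicate shows activation above 250% relative to neutral control wells; inactive means the rest, any valid replicate at or below 250%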
LANA-H2A inh = blockers of LANA interaction with H2A/H2B – biochemical, FP readout, HTS, primary screen. Protein LANA1 (Human herpesvirus 8 type P (isolate GK18)), Q9QR71. 320,000 tested, 0.6% active. AID 2629, 2010. inhibition, % (test concentration not listed). cell-free LANA-H2A/H2B peptide, fluorescence polarization; in the data active means inhibition mostly above about 10%, no sharp cut-off; inactive means mostly below about 6.7%
Target sequence (Q9QR71 whole entry, looked up): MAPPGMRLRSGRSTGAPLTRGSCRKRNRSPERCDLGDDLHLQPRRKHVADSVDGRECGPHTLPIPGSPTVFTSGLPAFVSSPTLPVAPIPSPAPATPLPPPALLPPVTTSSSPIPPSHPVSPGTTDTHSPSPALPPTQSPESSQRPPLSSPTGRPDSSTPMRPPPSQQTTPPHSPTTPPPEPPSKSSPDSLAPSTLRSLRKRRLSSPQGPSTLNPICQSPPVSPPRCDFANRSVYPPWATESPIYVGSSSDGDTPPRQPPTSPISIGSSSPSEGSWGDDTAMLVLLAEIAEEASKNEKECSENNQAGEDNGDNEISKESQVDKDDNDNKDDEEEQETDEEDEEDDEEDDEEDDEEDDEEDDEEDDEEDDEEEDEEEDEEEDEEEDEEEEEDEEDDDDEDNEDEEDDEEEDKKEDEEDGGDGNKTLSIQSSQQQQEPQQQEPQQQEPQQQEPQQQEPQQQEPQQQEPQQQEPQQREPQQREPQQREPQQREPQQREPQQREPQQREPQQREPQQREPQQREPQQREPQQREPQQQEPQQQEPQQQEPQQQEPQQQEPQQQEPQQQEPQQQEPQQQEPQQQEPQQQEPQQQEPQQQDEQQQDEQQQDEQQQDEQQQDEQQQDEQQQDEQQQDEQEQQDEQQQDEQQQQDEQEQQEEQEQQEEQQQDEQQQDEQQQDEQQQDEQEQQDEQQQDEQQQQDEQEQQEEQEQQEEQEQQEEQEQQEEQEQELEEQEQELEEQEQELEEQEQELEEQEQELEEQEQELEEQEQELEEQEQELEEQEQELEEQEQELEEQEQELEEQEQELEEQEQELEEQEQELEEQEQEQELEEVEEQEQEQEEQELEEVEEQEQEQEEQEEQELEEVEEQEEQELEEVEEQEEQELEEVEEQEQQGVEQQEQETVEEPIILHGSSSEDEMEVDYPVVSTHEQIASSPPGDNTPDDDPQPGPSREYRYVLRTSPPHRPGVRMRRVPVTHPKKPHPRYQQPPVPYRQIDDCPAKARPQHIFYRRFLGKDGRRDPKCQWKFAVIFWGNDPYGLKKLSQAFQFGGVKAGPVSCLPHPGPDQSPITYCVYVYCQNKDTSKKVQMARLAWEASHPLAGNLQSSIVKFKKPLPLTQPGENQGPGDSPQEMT
IDE inh = human IDE inhibitors in live cells, primary screen, fluorescence polarization, HEK cells, FAbetaB substrate | FAbetaB cleavage | inhibition, % at 5.59 µM | 320,000 tested, 0.41% active | AID 434962, 2010;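 active means percent inhibition above the average of all tested compounds plus 3 SD, set per screening campaign, cut at about 16% in these data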;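 further: IDE supplied by intact live HEK cells; FP after avidin binding of uncleaved biotin substrate so inhibition keeps polarization high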
HDAC3 inhib = HDAC3 deacetylase inhibitors, primary screen, biochemical, fluorescence, cell-free homogeneous. Histone deacetylase 3 (Homo sapiens), O15379. recombinant HDAC3, fluorogenic peptide/trypsin coupled. inhibition, % at 8.3 µM. 320,000 tested, 0.15% active. AID 2718, 2010; in the data active means inhibition above about 26%, passing the limit was not always enough
IDE cell activ = human IDE activators in live cells, primary screen, fluorescence polarization, HEK cells, FAbeta-B substrate | Insulin-degrading enzyme (Homo sapiens), P14735 | FAbeta-B cleavage; 0% vehicle, 100% cell-free pure enzyme wells | activation, % at 5.96 µM | 340,000 tested, 0.073% active;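 active means activation above the mean of all tested compounds plus 3 SD, set per screening campaign, cut at about 17% in these data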
Mot1 SUMO dose = growth restoration of Mot1-301 yeast on galactose, dose response, SUMO pathway inhibitor project, whole organism, S. cerevisiae, ATP luminescence, cherry-picked samples; growth activity, percent, % at 42 µM; shares compounds with Mot1-301 SUMO; AID 493004, 2010; 2,300 tested, under 10 active; S. cerevisiae Mot1-301 galactose growth, 24 h; -100 = growth of slx-deleted rescue strain;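 active means Signal drops as the depositor expects, and the fitted half-maximal dose is no more than ten times the top valid tested dose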;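 further: more negative values mean stronger growth rescue toward the control strain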
Numbers stand for hits; n = inactive; x = no result shown; + = active, no number; ! = not confirmed by another sample. A selection: hits, their analogues and other compounds. The true share with any hit is near 2.1%.

SMILES | Mot1-301 SUMO | LANA-H2A inh | IDE inh | HDAC3 inhib | IDE cell activ | Mot1 SUMO dose
CCc1ccc(-n2c(Cc3ccccc3)n[nH]c2=S)cc1 | 889 | n | n | n | n | n
CCOC(=O)NNC(=O)CCn1c2c(c3ccccc31)CCCC2 | 960 | n | n | n | n | n
CC1Cc2ccccc2N1C(=O)CNc1cccc(S(=O)(=O)N2CCCC2)c1 (stereo not given) | + | n | n | n | n | n
Cc1ccc(C(=O)Nc2cccc(C(=O)N/N=C/c3ccc(F)cc3)c2)cc1 | n | n | n | n | n | x
CC(C)(C)c1ccc(Oc2ccc(NC(=O)c3ccco3)cn2)cc1 | n | n | n | n | n | x
CC(NC(=O)C1CCN(S(=O)(=O)c2ccc3nc4c(c(C(=O)O)c3c2)CCCC4)CC1)c1ccccc1 (stereo not given) | n | n | n | n | n | x
Nc1nnc(/C=C/c2cccc([N+](=O)[O-])c2)s1 | n | n | n | n | n | x
Cn1c(SCC(=O)N/N=C/c2ccc([N+](=O)[O-])s2)nnc1-c1ccc(Cl)cc1 | 958 | n | n | n | n | n
CC1(OC(=O)CCc2ccccc2)C(=O)C=C2C=C(c3ccc(C#N)cc3)N(C3CCCC3)C=C2C1=O (stereo not given) | 645 | n | n | n | n | n
COc1ccccc1N(CC(=O)NCC1CCCO1)C(=O)CCC(=O)Nc1cc(C)on1 (stereo not given) | 752 | n | n | n | n | n
CCOc1ccc(NC(=O)Cn2nnc(C(=O)NCc3cccs3)c2N)cc1 | n | n | n | n | n | x
COCCNC(=O)NC(=O)CSc1nc(C)c(C)c(C)n1 | 494 | n | n | n | n | n
Cn1nc(C(=O)NCCc2ccc(Cl)cc2)c2c1-c1ccccc1S(=O)(=O)C2 | 440 | n | n | n | n | n
Cc1ccc(S(=O)(=O)N2CCN(c3ccccc3)CC2)s1 | n | n | n | n | n | x
CN(CP(=O)(O)C(O)c1ccccc1)S(C)(=O)=O (stereo not given) | 935 | n | n | n | n | n
CC(C)C(=O)Nc1cccc(-c2nc3ncccc3o2)c1 | + | n | n | n | n | n
C=C(C)COc1ccc(-c2nc(N)ncc2Oc2ccc(OC)cc2)c(O)c1 | n | n | n | n | n | x
COc1ccc(-c2nc(NC(=O)CCNC(=O)c3ccco3)sc2C)cc1 | 368 | n | n | n | n | n
COC(=O)C1=C(C)NC(C)=C([N+](=O)[O-])C1c1ccccc1C(F)(F)F (stereo not given) | 497! | n | n | n | n | n
CCOC(=O)CSc1nc(N2CCOCC2)c2c(c1C#N)CC(C)(C)OC2 | n | n | n | n | n | x
Cc1ccc(NC(=O)CN(C)C(=O)c2cccc(Br)c2)cc1 | 695 | n | n | n | n | n
Cn1nc(N)c2c(-c3ccccc3)c(C#N)c(N)nc21 | n | n | n | n | n | x
CCN(Cc1ccccc1)C(c1ccccn1)c1nnnn1C1CCCCC1 (stereo not given) | x | n | n | n | n | x
COc1ccc(S(N)(=O)=O)cc1C(=O)NNC(=O)c1cccc(S(=O)(=O)N2CCOCC2)c1 | x | x | x | x | n | x
O=C(Cc1ccccc1)NCC(=O)N1CCN(Cc2cccc(Cl)c2)CC1 | n | n | n | n | n | x
SMILES | Mot1-301 SUMO | LANA-H2A inh | IDE inh | HDAC3 inhib | IDE cell activ | Mot1 SUMO dose
O=C(CN1CCN(Cc2ccc(F)cc2)CC1)NCc1ccccc1 | 651 | n | n | n | n | n
COc1ccc(OC)c(CCNC(=O)CC2(CC3=NS(=O)(=O)c4ccccc4N3)CCCC2)c1 | n | n | n | n | n | x
COc1ccc(-n2c3c(cc(C(=O)NCC(=O)c4ccccc4)c2=O)C(=O)CC(C)(C)C3)cc1 | 443 | n | n | n | n | n
Cn1ccc2cc(-c3csc(N4CCC(C(N)=O)CC4)n3)ccc21 | n | n | n | n | n | x
Cc1ccccc1-n1nc2c(c1NC(=O)C1CCCC1)CS(=O)(=O)C2 | n | n | n | n | n | x
CC(C)C[C@@H](CN)NC(=O)c1nc[nH]c1C(=O)N[C@@H](CC(C)C)C(=O)CNC[C@H](C)NC(=O)c1nc[nH]c1C(=O)N[C@@H](CC(C)C)C(=O)O | x | x | x | x | n | x
N#Cc1cccc(NC(=O)CSc2n[nH]c(=O)[nH]c2=O)c1 | 652 | n | n | n | n | n
C[C@@H]1C[C@H]2[C@@H]3C[C@H](F)C4=CC(=O)C=C[C@]4(C)[C@@]3(F)[C@@H](O)C[C@]2(C)[C@@]1(O)C(=O)COC(=O)C(C)(C)C | n | n | n | n | n | x
CC(C)C(=O)Nc1ccc(-c2nc3cccnc3o2)cc1 | 666 | n | n | n | n | n
C=CCN1c2ccccc2[C@]23C[C@@H](C(=O)OC)N=C2NC(C(=O)OC)=C(C(=O)OC)[C@H]13 | 834 | n | n | n | n | n
CC1(C)CC(=O)C(C=Nc2ccc(O)c(N=CC3=C(O)CC(C)(C)CC3=O)c2)=C(O)C1 | 480 | n | n | n | n | n
O=C(C1CCCN(S(=O)(=O)c2cnc[nH]2)C1)N1CCN(c2ccc(Cl)cc2)CC1 (stereo not given) | 532 | n | n | n | n | n
Cc1nc2ccc(NC(=O)c3ccco3)cc2s1 | 363 | n | n | n | n | n
O=C(CCC(=O)OCC(=O)c1ccc(Br)cc1)Nc1cccc2cccnc12 | 429 | n | n | n | n | n
Cc1ccc(NC(=O)COc2ccccc2C(=O)NCCN(C)C)cc1 | 800 | n | n | n | x | n
Cc1nnc(C)n1/N=C/c1c(O)ccc2ccccc12 | n | n | n | n | n | x
Cc1cccn2c(=O)c3cc(C(=O)NCc4cccnc4)c(=N)n(C(C)C)c3nc12 | 759 | n | n | n | n | n
COC(=O)[C@]1(C)N[C@H](CN(C)S(=O)(=O)c2ccc(OC(F)(F)F)cc2)[C@@H]2C(=O)N(Cc3ccccc3)C(=O)[C@@H]21 | x | x | n | x | n | x
O=C(c1ccc(F)cc1)C1CCN(C(=S)Nc2ccccc2Cl)CC1 | n | n | n | n | n | x
O=C(CCc1ccccc1)Nc1ncn[nH]1 | n | n | n | n | n | x
O=S(=O)(Cc1cc(-c2ccccc2)no1)c1ccccc1 | 643 | n | n | n | n | n
CCC(=O)Nc1nc(CC(=O)Nc2ccccc2OC)cs1 | + | n | n | n | n | n
CCOc1ccc(-c2c(C(=O)N/N=C/c3ccncc3)nnn2-c2nonc2N)cc1 | 396 | n | n | n | n | n
COc1cccc(-c2nn(-c3ccccc3)cc2/C=C(/NC(=O)c2ccccc2)C(=O)O)c1 | 915 | n | n | n | n | n
CCOC(=O)CS(=O)(=O)c1ccc2ccccc2c1 | 955 | n | n | n | n | n
COc1ccc(CNC(=S)N2CCN(S(=O)(=O)c3cccc(F)c3)CC2)cc1 | n | n | n | x | n | x
O=C(Nc1ccncc1)c1ccc(S(=O)(=O)Nc2ccccc2)cc1 | x | n | n | n | n | x
N=c1n(CCCOc2ccc(Br)cc2)c2ccccc2n1CC(N)=O | 363 | n | n | x | n | n
